Measured values: PMC12864922, “TDP-43 directly inhibits mRNA accumulation in neurites through modulation of mRNA stability”
Whole data set: some 9,900 sequences, median “r (bound/input frequency ratio)” near 0.7, cut for the highest 2% near 6.5. The sample as a whole holds a higher share of the highest values than the screen did.

B1: ENSMUSG00000061578.598|Ksr2 (ssRNA)
RNA: GGGAGUUCUACAGUCCGACGAUCGCUUCGAUAUCCGCAUGCUAUAAAAUAUGAUUCAGGCAAAUUCAAUGCAACUCAAAAUUUCCACCAAUCCCAUAUUGUCCCUAGCAAUGACAAAAUUAUUUGCAAGACAGACCCUGUGACCUGUAGAGGCAAAAUAUAUGGUGGCUUGCCUGGCUGGCCUGUGAUAUAGUGGACUGUCUUAGUGAUCGGACUUCAGGGAGCAACCUAUAGGAAAUGCAAAGGCUUAGAGGGGACGGACAGCUCCCUGACCCUGGAUGGCCAGGAAUGGUGCUAGCUAGGGCUCUUGCGGUCGCACUAGUGUGGAAUUCUCGGGUGUCAAGG
B2: ENSMUSG00000031028.646|Tub (ssRNA)
RNA: GGGAGUUCUACAGUCCGACGAUCGCUUCGAUAUCCGCAUGCUACCCCACUGAGGUCCAGGUAGAGCAGAUGAGGCUGAAAUGUAGAGUGUUCUAUAGAGCAUCUCAGUAGCAUAGAAGGAGAAGCCCAGCUCCAACCUCCUGGACCCCAUACUGGUGACCAGCUUGGUGAGGACAGGCAAAAUUUCUCUAGCUGAGAGCACACUUAGCCAGUUUUCACGCCUAGAACAUAUAUGUCGAUUUGCACAUGAUUGUCUUUUCCUAUUUUGGAGUGGUCAGACAUUUUAUUUUUGUUCAAAAUUAUCCUCUUGCGGUCGCACUAGUGUGGAAUUCUCGGGUGUCAAGG
B3: ENSMUSG00000031028.671|Tub (ssRNA)
RNA: GGGAGUUCUACAGUCCGACGAUCGCUUCGAUAUCCGCAUGCUAGAGAGCACACUUAGCCAGUUUUCACGCCUAGAACAUAUAUGUCGAUUUGCACAUGAUUGUCUUUUCCUAUUUUGGAGUGGUCAGACAUUUUAUUUUUGUUCAAAAUUAUCUGGAGUUUUAGACAAACUUGCAAAACUGUGCUUUUAUUAAGUGACUUUUUGAAUAAACUUUUUGGUAUUCUGAAGCAAAUGUAUUUAUUUAUUGGUAUGUGCAAUGACAAACUUGGUAUUUUCCCAUAAUGACAUUAUGUAUGUUGUAGACUCUUGCGGUCGCACUAGUGUGGAAUUCUCGGGUGUCAAGG
B4: ENSMUSG00000029636.275|Wasf3|21:26 (ssRNA)
RNA: GGGAGUUCUACAGUCCGACGAUCGCUUCGAUAUCCGCAUGCUAUCCCUACGCCCUGCUUUGGCCACACACUGAGUGCUCUGUGCUGCGCCAUGGCCAUCCUGGAGCCUGCGCACACGUGGCCGCUGCUGUGACUCGCUGUCCUUGGUAAUUGGUGAGAGGCUUUUUCUUUCUUUCUCAGUUCUGCUUUUCCACACUGAGACCCACCAUGUUGACAUCAUCCUCGCGACGUUGACAUUUGAGCCUUUUGUUCUGUCUCCCAUGUGCCCUGUAGAACCCAGCACUCAUGUUUGGCAAAACUUUUUCUCUUGCGGUCGCACUAGUGUGGAAUUCUCGGGUGUCAAGG
B5: ENSMUSG00000061578.898|Ksr2 (ssRNA)
RNA: GGGAGUUCUACAGUCCGACGAUCGCUUCGAUAUCCGCAUGCUAGACACUACCCAAACCCUAGCACUCUCCCAGUGACUCUCCUAUGAGUACAUAUGCCAUCCUGCUUCCUUUGUGGCAAAACCCUGGGUCACCCAGAGACAGAUUUCCCAGAAUCCCUGGGCCACUUCUCAAUUCUACCCAUGACAGACAUGUCCCAUCCAUGAGCCCAGAUAGUCAAAGACUUCAGCACAAGGGUGUUUAGAGUAGGCAGUGUGGAAGUAUCAAUAAGGUUAUUGAGAUGAGGAUUUAGAAAGAUCCAUGUACUCUUGCGGUCGCACUAGUGUGGAAUUCUCGGGUGUCAAGG
B6: ENSMUSG00000042529.46|Kcnj12|142:149 (ssRNA)
RNA: GGGAGUUCUACAGUCCGACGAUCGCUUCGAUAUCCGCAUGCUAGGCCAAAAUGACUGGCUCACGGCCUCGGAGGCUGAUGUAUACCCAUGGGCAAGGAGGUGACUUCUUGGGGUAGGGUUGCUCAGGAGUUAGGGACUCUGCUGGAGGCCUUAGGUGCAGGUCCCAGCCCCGGUGGGAGGAGGCACACAUACUACACUUCAUUGGUUUUUAACUUGGGCAAGACUGUUUACAAACAAAAACAAACAAACAAACAAUCAAAAAAAAAACCCACCCCACAAAACACAAGAAAACAUUAACAGGUGCUCUUGCGGUCGCACUAGUGUGGAAUUCUCGGGUGUCAAGG
B7: ENSMUSG00000031028.261|Tub (ssRNA)
RNA: GGGAGUUCUACAGUCCGACGAUCGCUUCGAUAUCCGCAUGCUACCAGAGGGAAGCAAAGAGCAUUUAGACAUUGCUUUUUGCUUUGAAAUAGAUAUGUUUGGAAACGCUAAGUAGAAGUUUAAAAAGUAGAGUCAUGUAGAGUCAUGCUUUGAAUAUGUGGGUCAUGCUUUAGAUAUGAAGAGGCUAUGCAGGUAAGGAGGCUGGAUUGAUGUAAAUGGAAGUAGUACUUUAAGAAAGCUCUAGAUUUCCCAGGUUGGACACUCGACGAAAGGCACACCUGCUGCAGCAGGUUCUGACACACCCUCUUGCGGUCGCACUAGUGUGGAAUUCUCGGGUGUCAAGG
B8: ENSMUSG00000043670.150|Diras1|4:8;157:162;227:231 (ssRNA)
RNA: GGGAGUUCUACAGUCCGACGAUCGCUUCGAUAUCCGCAUGCUAGGACACACGAGUGGCUGCCUGGACACUGCCCACCUGGACACCAGCCUUCUGCUGAGAUAGAGACCUUGGCACAGUGGCACCUCGACAGCCACCCCGACUGGGGGUUUGGGGUGCUGAGGGUGGGGUGCCCAGCUGAGAGUCUAUCAGCAAAGUCCCACACACCGGUGAUAGGACUAGUGGCUGCUGCCCUAGGGCUCUGACAGAAUCUGAGCCUCUUUGCUGGUCAACACAACUCUGGAGACUGUCCCCCAUGUCUGCCCCUCUUGCGGUCGCACUAGUGUGGAAUUCUCGGGUGUCAAGG
B9: ENSMUSG00000034801.46|Sos2 (ssRNA)
RNA: GGGAGUUCUACAGUCCGACGAUCGCUUCGAUAUCCGCAUGCUACCACCCGCCACUGUAUAGACUGCCUCUGCUGGAAAAUGCAGAAACUCCUCAAUGACCUUGGCCAUAUGUAGUCAUUGACACUGGAAUAGUAUUUGUAAAGGUUUUUAAUUUAUUCAAAAAGACAUAGUAUUUUAGUACUUUUUACAGAAAUGCUACUGAUUAAAUAAGCUCUUAAGAAUUAGUAAACUUGUUGGAUGGCAGUGGCCCACAGCUGUAAUCCCAGCACCCUGGUUGCAGGGGCAGGUGGGCUUCAGGGUUUGCUCUUGCGGUCGCACUAGUGUGGAAUUCUCGGGUGUCAAGG
B10: ENSMUSG00000043670.73|Diras1 (ssRNA)
RNA: GGGAGUUCUACAGUCCGACGAUCGCUUCGAUAUCCGCAUGCUAACACACUGGAGGUUUGAUCCCUGUGGAUCUGAAAACAGGGACCUGGCUAAGGAACUGCUCAUCCCAGUCAGGCCCAGAGAGGUUACCUUGCCUCUCCAUCUCUGUCCCUGUGUGCCCAGCCAUGCCCACUGUCCCUGUCCCUCACAUUCUAUCACUGUGACCUCUGGGGAGUGCCCAUUGACCUCAUCUUCCUUCACUAAUAUCUUAUUUCUUUCACCUGAUCCUGUCCUUUCCCCGUGACCUCUGACCUGUGGCCUUCCCUCUUGCGGUCGCACUAGUGUGGAAUUCUCGGGUGUCAAGG
B11: ENSMUSG00000004113.197|Cacna1b|112:116 (ssRNA)
RNA: GGGAGUUCUACAGUCCGACGAUCGCUUCGAUAUCCGCAUGCUACCUCUGCUCAACCAAGUGCCUGAUCUCUGGCUCUGAGCAUCGUGGAUGAGGUACGGCCUCAGGAAGCAUCGGGUGGAUUGGGUGGGAGCUGCUCAGAGCAGCACGGGGGCUACACACUUAGGGACAUUGACAGUGUCCAUCAGCAUGUCAGAGAAGCAGCUGUAGUGCCCGUGUUUCUCCCUGAGUCAUGGGUUCUGAAGAAGCCAGAGCGGCACAAUGCGUGCUUGCAUGAGGCACUUUCAGCCUUUUUAAAUCUGACUCUCUUGCGGUCGCACUAGUGUGGAAUUCUCGGGUGUCAAGG
B12: ENSMUSG00000090935.575|Synj2bp (ssRNA)
RNA: GGGAGUUCUACAGUCCGACGAUCGCUUCGAUAUCCGCAUGCUAAUUCAAAUUUUAUGUUUCUUAUAGACUGACUCAAAUAUUCCUACCACCUUAAAAUUAUAUAUGAUGCACCUACCACAUAAAUUAUAAUGUUUAAUGUUUUGAAAAUGGAUUAUAGGUAUUUUUAAGUUUUCAUAAAGUAUUUCUUAUAUUUGUCAUUGUGAAUUAUAUGUAAUUCUAAUAGACACUGUUUGCUUCAGUUGUUUUUGUUUCCUUUUCCUACAGUUUUCUGUGUGGGUGAUUUCAUUUAAUUAAUUGGACAGCUCUUGCGGUCGCACUAGUGUGGAAUUCUCGGGUGUCAAGG
B13: ENSMUSG00000028439.177|Fam219a (ssRNA)
RNA: GGGAGUUCUACAGUCCGACGAUCGCUUCGAUAUCCGCAUGCUAUAUGCACAUGUGUGUGCAUGUGUGUGUGCCUGUGUGUGUGCGUGUGCGUGUGUGUAUGUGUGUGCGUGUGUGUGUGUGUGUGUUGUACCCGAGUGUGUGUUGAGCCUAUCUGUCCAGGGAACCAGAUUGGUGUCCGAGAUGAGGAAAUGGCUGUGGCCUGGGAAAUCAGUGAGAGGCCGCUUGGGAAUGAGAAUGCAGUGGACUGAAAGCACAGCCUGGCCAUCUGGAACCUGGGUUCUGGUCCCAGCCUCGGCAUUCUCCUCUUGCGGUCGCACUAGUGUGGAAUUCUCGGGUGUCAAGG
B14: ENSMUSG00000028439.180|Fam219a (ssRNA)
RNA: GGGAGUUCUACAGUCCGACGAUCGCUUCGAUAUCCGCAUGCUAUGUGUGUGUGCCUGUGUGUGUGCGUGUGCGUGUGUGUAUGUGUGUGCGUGUGUGUGUGUGUGUGUUGUACCCGAGUGUGUGUUGAGCCUAUCUGUCCAGGGAACCAGAUUGGUGUCCGAGAUGAGGAAAUGGCUGUGGCCUGGGAAAUCAGUGAGAGGCCGCUUGGGAAUGAGAAUGCAGUGGACUGAAAGCACAGCCUGGCCAUCUGGAACCUGGGUUCUGGUCCCAGCCUCGGCAUUCUCCCUGAGCUCCUAAGCAAUCUCUUGCGGUCGCACUAGUGUGGAAUUCUCGGGUGUCAAGG
B15: ENSMUSG00000028439.179|Fam219a (ssRNA)
RNA: GGGAGUUCUACAGUCCGACGAUCGCUUCGAUAUCCGCAUGCUAUGUGCAUGUGUGUGUGCCUGUGUGUGUGCGUGUGCGUGUGUGUAUGUGUGUGCGUGUGUGUGUGUGUGUGUUGUACCCGAGUGUGUGUUGAGCCUAUCUGUCCAGGGAACCAGAUUGGUGUCCGAGAUGAGGAAAUGGCUGUGGCCUGGGAAAUCAGUGAGAGGCCGCUUGGGAAUGAGAAUGCAGUGGACUGAAAGCACAGCCUGGCCAUCUGGAACCUGGGUUCUGGUCCCAGCCUCGGCAUUCUCCCUGAGCUCCUACUCUUGCGGUCGCACUAGUGUGGAAUUCUCGGGUGUCAAGG
B16: ENSMUSG00000028439.178|Fam219a (ssRNA)
RNA: GGGAGUUCUACAGUCCGACGAUCGCUUCGAUAUCCGCAUGCUACAUGUGUGUGCAUGUGUGUGUGCCUGUGUGUGUGCGUGUGCGUGUGUGUAUGUGUGUGCGUGUGUGUGUGUGUGUGUUGUACCCGAGUGUGUGUUGAGCCUAUCUGUCCAGGGAACCAGAUUGGUGUCCGAGAUGAGGAAAUGGCUGUGGCCUGGGAAAUCAGUGAGAGGCCGCUUGGGAAUGAGAAUGCAGUGGACUGAAAGCACAGCCUGGCCAUCUGGAACCUGGGUUCUGGUCCCAGCCUCGGCAUUCUCCCUGAGCUCUUGCGGUCGCACUAGUGUGGAAUUCUCGGGUGUCAAGG

The binders below were run against TDP-43 (Homo sapiens, UniProt Q13148 1-414) (assay: RNA Bind-n-Seq with designed 260-mer pool; 25 mM Tris-HCl, 150 mM KCl, 3 mM MgCl2, BSA (printed 500 mg/mL), 20 units/mL SUPERase IN; pH not stated; 500 nM RNA pool, 1 h, 4 C; TDP-43 5, 50, 500 nM; high values mean tight binding). Conditions: protein: recombinant; tags: SBP (GST cleaved off with PreScission; pGEX-GST-SBP).
TDP-43, sequence (Q13148 whole entry): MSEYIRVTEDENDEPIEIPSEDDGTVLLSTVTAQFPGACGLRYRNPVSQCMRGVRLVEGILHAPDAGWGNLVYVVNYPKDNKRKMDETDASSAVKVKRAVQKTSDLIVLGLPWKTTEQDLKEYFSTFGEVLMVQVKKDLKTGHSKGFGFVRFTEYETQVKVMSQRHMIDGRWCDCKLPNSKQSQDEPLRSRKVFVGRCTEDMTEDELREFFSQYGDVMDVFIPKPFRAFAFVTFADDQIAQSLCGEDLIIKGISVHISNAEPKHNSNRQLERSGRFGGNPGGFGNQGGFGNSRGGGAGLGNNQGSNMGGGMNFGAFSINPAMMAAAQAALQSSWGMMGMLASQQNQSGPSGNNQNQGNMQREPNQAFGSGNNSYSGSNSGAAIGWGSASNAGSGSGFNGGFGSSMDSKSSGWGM
Procedure, shortened: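 An in vitro-transcribed pool of 260-nt 3′ UTR oligos (500 nM) was incubated for 1 h at 4 °C with recombinant SBP-tagged TDP-43 at 5, 50 or 500 nM held on streptavidin beads. The buffer contained 25 mM Tris-HCl, 150 mM KCl, 3 mM MgCl2, BSA and SUPERase IN. Biotin-eluted bound RNA was sequenced, and binding, R, is each oligo's normalized read abundance in the bound sample over that in input.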
B1 was tested, and the binding signal was 0.515 R (bound/input frequency ratio). B2 was tested, and the binding signal was 0.442 R (bound/input frequency ratio). With B3 the binding signal was 0.247 R (bound/input frequency ratio). For B4, the binding signal was 1.01 R (bound/input frequency ratio). In the case of B5, the binding signal is reported as 0.362 R (bound/input frequency ratio). With B6 the binding signal was 0.514 R (bound/input frequency ratio). B7 was tested, and the binding signal was 2.37 R (bound/input frequency ratio). For B8, the binding signal was 1 R (bound/input frequency ratio). In the case of B9, the binding signal is reported as 0.116 R (bound/input frequency ratio). B10 was tested, and the binding signal was 2.54 R (bound/input frequency ratio). B11 was tested, and the binding signal was 0.691 R (bound/input frequency ratio). B12 was tested, and the binding signal was 0.0736 R (bound/input frequency ratio). In the case of B13, the binding signal is reported as 8.05 R (bound/input frequency ratio). For B14, the binding signal was 5.95 R (bound/input frequency ratio). In the case of B15, the binding signal is reported as 7.2 R (bound/input frequency ratio). B16 was tested, and the binding signal was 9.43 R (bound/input frequency ratio).
